Calls of active or inactive are those of the source. Rule for the calls: active = hit-call score of the fitted dose curve at least 0.9, where 1 is the maximum; inactive = score below 0.9.
Legend:
[1] = ATG_CRE_CIS: Attagene CIS-FACTORIAL HepG2 Assay for human cAMP Responsive Element (CRE) binding protein 3 (AID 2282926); conditions: HepG2 CRE cis-reporter, Attagene multiplexed mRNA; actives raise or lower the signal
Procedure, shortened: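 Transfected HepG2 were treated for 24 hours, then RNA was extracted and reporter cDNA amplified with sequence-specific primers. Labelled fragments were separated by capillary electrophoresis, and the CRE signal was fitted bidirectionally with DMSO as baseline.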

[2] = biological target: CCAAT/enhancer-binding protein beta (Homo sapiens) (UniProt P17676); assay: ATG_C_EBP_CIS: Attagene CIS-FACTORIAL HepG2 Assay for human CCAAT/Enhancer Binding Protein (C/EBP) beta (AID 2282927); conditions: HepG2 Attagene cis-factorial transcription factor reporter; actives raise or lower the signal
Procedure, shortened: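 Endogenous C/EBPb-driven reporter transcripts measured in transfected human HepG2 cells at 24 h via RT-PCR and capillary electrophoresis of labelled fragments. Activity fitted in both directions relative to DMSO baseline.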

[3] = ATG_CMV_CIS: Attagene CIS-FACTORIAL HepG2 Assay for human CMV (Internal Marker) (AID 2282928); conditions: HepG2 CMV promoter reporter, transcription factor profiling; actives raise or lower the signal;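 note: endpoint acts as a background internal control marker rather than a target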
Procedure, shortened: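 After transient transfection of HepG2 with reporter transcription units driven by cis-regulatory promoters, cells receive test chemical for 24 h. Labeled reporter amplicons, digested with HpaI, are sized and quantified by capillary electrophoresis against DMSO.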

[4] = ATG_DR4_LXR_CIS: Attagene CIS-FACTORIAL HepG2 Assay for human Liver X Receptor (LXR), DR4 submotif (AID 2282929); conditions: HepG2 Attagene DR4 cis-reporter, mRNA transcription; actives raise or lower the signal
Procedure, shortened: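 The endpoint is DR4-element-driven reporter transcripts after 24 h chemical exposure of transfected HepG2 cells. These were measured via RT-PCR and capillary electrophoresis, and gain or loss of signal was fitted relative to DMSO controls.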

[5] = biological target: Aryl hydrocarbon receptor (Homo sapiens) (UniProt P35869); assay: ATG_Ahr_CIS: Attagene CIS-FACTORIAL HepG2 Assay for human Aryl Hydrocarbon Receptor (Ahr) (AID 2282930); conditions: HepG2 AhR cis-factorial reporter transcription; actives raise or lower the signal
Procedure, shortened: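 Reporter mRNA levels, quantified by RT-PCR and fluorescent capillary electrophoresis, reflect endogenous AhR transcriptional activity in HepG2 cells carrying transfected cis-promoter reporter constructs. Readout at 24 h post-dose; gain or loss fitted against DMSO baseline.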

[6] = ATG_AP_1_CIS: Attagene CIS-FACTORIAL HepG2 Assay for human Activator Protein 1 (AP-1) (AID 2282931); conditions: HepG2 Attagene cis-factorial AP-1 reporter mRNA; actives raise or lower the signal
Procedure, shortened: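 Readout is reporter transcript level from endogenous transcription factor activity, quantified by RT-PCR with fluorescent primer extension and capillary electrophoresis. Transiently transfected HepG2 cells, 24 h exposure. Curves fitted both directions versus DMSO.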

[7] = ATG_AP_2_CIS: Attagene CIS-FACTORIAL HepG2 Assay for human Activator Protein 2 (AP-2) (AID 2282932); conditions: HepG2 AP-2 cis-reporter, Attagene transcription factor profiling; actives raise or lower the signal
Procedure, shortened: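 HepG2, transient MRTU transfection, cis-regulated reporters; 24 h compound exposure; RNA isolated, RT-PCR, 6-FAM labelling, HpaI digest, CE fluorescence. DMSO = negative control/baseline, bidirectional fit.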

[8] = ATG_BRE_CIS: Attagene CIS-FACTORIAL HepG2 Assay for human Bone Morphogenetic Protein (BMP) Response Element (BRE) (AID 2282933); conditions: HepG2 BMP response element reporter, Attagene transcription factor profiling; actives raise or lower the signal
Procedure, shortened: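 A HepG2 multiplex reporter system measured inducible reporter mRNA 24 h post-dosing. Detection: RT-PCR, 6-FAM primer extension, HpaI digestion, capillary electrophoresis. Activity fitted bidirectionally relative to DMSO.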

[9] = biological target: Retinoic acid receptor alpha (Homo sapiens) (UniProt P10276); assay: ATG_DR5_RAR_CIS: Attagene CIS-FACTORIAL HepG2 Assay for human Retinoic Acid Receptor Alpha (RARE), DR5 submotif (AID 2282934); conditions: HepG2 Attagene cis-factorial RARE DR5 reporter, mRNA; actives raise or lower the signal;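 for AC50: reporter responds to endogenous RAR alpha beta and gamma in HepG2 not RARA alone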
Procedure, shortened: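 Reporter transcripts from a DR5-regulated unit, measured via RT-PCR plus capillary electrophoresis, reflect endogenous RAR activity in transiently transfected human HepG2 liver cells. Exposure lasted 24 h; gain or loss of signal scored against DMSO.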

[10] = biological target: Transcription factor E2F1 (Homo sapiens) (UniProt Q01094); assay: ATG_E2F_CIS: Attagene CIS-FACTORIAL HepG2 Assay for human E2F Transcription Factor 1 (AID 2282935); conditions: HepG2 Attagene cis-reporter, E2F reporter RNA transcripts; actives raise or lower the signal
Procedure, shortened: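 Cis-element reporter mRNA induction in transiently transfected HepG2, 24 h exposure. Activity fitted in both directions relative to DMSO negative control.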

[11] = ATG_E_Box_CIS: Attagene CIS-FACTORIAL HepG2 Assay for human Enhancer Box (E-box) (AID 2282936); conditions: HepG2 E-box cis-reporter transcription, actives raise or lower the signal
Procedure, shortened: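 Cells: HepG2 (human liver), transient MRTU transfection. Exposure 24 h. RNA → oligo(dT) RT → PCR → 6-FAM label → HpaI → CE. Activity fitted both directions relative to DMSO.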

[12] = ATG_M_61_CIS: Attagene CIS-FACTORIAL HepG2 Assay for M61 Transcription Factor (Internal Marker) (AID 2282937); conditions: HepG2 Attagene CIS-FACTORIAL M61 internal marker reporter; actives raise or lower the signal
Procedure, shortened: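 Readout is reporter mRNA by RT-PCR, fluorescent primer extension and capillary electrophoresis, with gain or loss fitted relative to DMSO. Transfected HepG2 cells carrying endogenous-TF-driven cis reporters were exposed to chemicals for 24 hours.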

[13] = ATG_EGR_CIS: Attagene CIS-FACTORIAL HepG2 Assay for human Early Growth Response 1 (EGR1) (AID 2282938); conditions: HepG2 Attagene CIS-FACTORIAL EGR reporter mRNA; actives raise or lower the signal
Procedure, shortened: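 After 24 h compound exposure, RNA from reporter-transfected HepG2 cells was reverse-transcribed, PCR-amplified, fluorescently labelled and resolved by capillary electrophoresis. EGR1 reporter transcript changes, up or down, were fitted against DMSO, reflecting endogenous transcription-factor activity.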

[14] = ATG_M_19_CIS: Attagene CIS-FACTORIAL HepG2 Assay for M19 Transcription Factor (Internal Marker) (AID 2282939); conditions: HepG2 Attagene CIS-FACTORIAL M19 internal marker reporter; actives raise or lower the signal
Procedure, shortened: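 Chemical-treated HepG2 (24 h) with MRTU constructs; reporter transcripts detected by fluorescent RT-PCR fragment analysis on capillary electrophoresis. Internal background marker, DMSO as baseline.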

[15] = ATG_ERE_CIS: Attagene CIS-FACTORIAL HepG2 Assay for Estrogen Response Element (ERE) (AID 2282940); conditions: HepG2 ERE cis-reporter, Attagene RNA transcript; actives raise or lower the signal
Procedure, shortened: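 Human liver cells (HepG2) bearing transiently transfected, promoter-regulated reporter units were exposed 24 h. Reporter mRNA induction was detected by capillary electrophoresis of labelled RT-PCR products and fitted bidirectionally to DMSO.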

[16] = ATG_Ets_CIS: Attagene CIS-FACTORIAL HepG2 Assay for human Erythroblast Transformation Specific (ETS) (AID 2282941); conditions: HepG2 ETS cis-reporter transcription, actives raise or lower the signal
Procedure, shortened: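 Human HepG2 hepatoma cells were transiently transfected with promoter-driven reporter constructs and treated for 24 hours. Reporter transcripts were quantified by RT-PCR with fluorescent primer extension; bidirectional curve fitting used DMSO as reference.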

[17] = biological target: Hepatocyte nuclear factor 3-beta (Homo sapiens) (UniProt Q9Y261); assay: ATG_FoxA2_CIS: Attagene CIS-FACTORIAL HepG2 Assay for human Forkhead box A2 (FOXA2) (AID 2282942); conditions: HepG2 cis-reporter transcription factor activity, 24 h; actives raise or lower the signal
Procedure, shortened: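 Endogenous transcription factor activity is captured via cis-element-driven reporter transcripts in transfected HepG2. Total RNA taken at 24 h post-dosing; labelled RT-PCR products resolved by capillary electrophoresis. Gain or loss fitted versus DMSO.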

[18] = ATG_GATA_CIS: Attagene CIS-FACTORIAL HepG2 Assay for human GATA Binding Protein (AID 2282944); conditions: HepG2 GATA cis-element reporter, Attagene multiplex mRNA; actives raise or lower the signal
Procedure, shortened: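 Transfected cis-reporter HepG2 cells were treated with chemicals for 24 hours. Total RNA was then converted to cDNA, amplified with reporter-specific primers and analysed by fluorescent capillary electrophoresis, using DMSO-treated wells as baseline.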

[19] = ATG_GLI_CIS: Attagene CIS-FACTORIAL HepG2 Assay for human Zinc Finger Protein GLI1 (AID 2282945); conditions: HepG2, Attagene cis-factorial reporter mRNA, GLI element; actives raise or lower the signal
Procedure, shortened: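 Bidirectional curve fits relative to DMSO, using reporter mRNA levels from RT-PCR plus capillary electrophoresis. Cells were HepG2 transiently carrying cis-regulated reporter constructs, harvested 24 h after dosing.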

[20] = ATG_FoxO_CIS: Attagene CIS-FACTORIAL HepG2 Assay for human Forkhead box O (FoxO) (AID 2282943); conditions: HepG2 Attagene cis-reporter, FoxO element, mRNA; actives raise or lower the signal
Procedure, shortened: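 Endogenous transcription factor activity read from multiplexed cis-promoter reporter transcripts in transiently transfected HepG2, 24 h after dosing. Reporter RNA measured via RT-PCR plus capillary electrophoresis of FAM-labeled products; gain or loss relative to DMSO.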

Measured: AC50

Transcription factor E2F1 (Homo sapiens), sequence (Q01094 whole entry, looked up): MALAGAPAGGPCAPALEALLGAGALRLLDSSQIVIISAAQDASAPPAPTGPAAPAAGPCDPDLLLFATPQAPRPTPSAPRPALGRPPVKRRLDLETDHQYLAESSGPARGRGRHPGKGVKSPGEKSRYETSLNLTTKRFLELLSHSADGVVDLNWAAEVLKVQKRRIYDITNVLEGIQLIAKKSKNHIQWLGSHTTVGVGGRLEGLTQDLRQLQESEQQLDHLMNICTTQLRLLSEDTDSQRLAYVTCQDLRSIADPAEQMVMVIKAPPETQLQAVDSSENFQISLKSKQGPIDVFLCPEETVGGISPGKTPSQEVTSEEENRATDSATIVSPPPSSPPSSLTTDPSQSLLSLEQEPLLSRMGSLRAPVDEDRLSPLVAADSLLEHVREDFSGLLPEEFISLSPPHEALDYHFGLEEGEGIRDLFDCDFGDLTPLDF
Aryl hydrocarbon receptor (Homo sapiens), sequence (P35869 whole entry, looked up): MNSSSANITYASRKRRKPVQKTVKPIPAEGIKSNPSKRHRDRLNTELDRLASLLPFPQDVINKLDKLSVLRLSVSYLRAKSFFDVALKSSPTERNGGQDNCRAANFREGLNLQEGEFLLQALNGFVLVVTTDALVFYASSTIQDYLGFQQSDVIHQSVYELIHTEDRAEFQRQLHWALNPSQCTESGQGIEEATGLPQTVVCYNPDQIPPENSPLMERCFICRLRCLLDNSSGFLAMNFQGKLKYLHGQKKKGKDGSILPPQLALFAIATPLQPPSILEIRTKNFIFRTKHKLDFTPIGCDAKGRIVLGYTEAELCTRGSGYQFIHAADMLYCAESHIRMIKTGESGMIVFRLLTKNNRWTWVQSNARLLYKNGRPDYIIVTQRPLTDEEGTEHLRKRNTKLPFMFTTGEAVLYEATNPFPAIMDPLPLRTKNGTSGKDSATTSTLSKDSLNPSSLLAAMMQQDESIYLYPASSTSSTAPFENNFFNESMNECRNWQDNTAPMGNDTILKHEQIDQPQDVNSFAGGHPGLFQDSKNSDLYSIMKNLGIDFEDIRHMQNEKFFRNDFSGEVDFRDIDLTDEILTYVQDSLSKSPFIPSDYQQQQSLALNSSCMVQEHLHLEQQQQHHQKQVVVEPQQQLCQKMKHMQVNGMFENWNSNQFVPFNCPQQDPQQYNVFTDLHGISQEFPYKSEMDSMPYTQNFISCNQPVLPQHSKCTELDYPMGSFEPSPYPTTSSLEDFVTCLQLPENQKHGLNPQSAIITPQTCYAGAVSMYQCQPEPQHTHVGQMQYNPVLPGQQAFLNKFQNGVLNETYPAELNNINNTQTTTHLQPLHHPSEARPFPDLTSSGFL
Hepatocyte nuclear factor 3-beta (Homo sapiens), sequence (Q9Y261 whole entry, looked up): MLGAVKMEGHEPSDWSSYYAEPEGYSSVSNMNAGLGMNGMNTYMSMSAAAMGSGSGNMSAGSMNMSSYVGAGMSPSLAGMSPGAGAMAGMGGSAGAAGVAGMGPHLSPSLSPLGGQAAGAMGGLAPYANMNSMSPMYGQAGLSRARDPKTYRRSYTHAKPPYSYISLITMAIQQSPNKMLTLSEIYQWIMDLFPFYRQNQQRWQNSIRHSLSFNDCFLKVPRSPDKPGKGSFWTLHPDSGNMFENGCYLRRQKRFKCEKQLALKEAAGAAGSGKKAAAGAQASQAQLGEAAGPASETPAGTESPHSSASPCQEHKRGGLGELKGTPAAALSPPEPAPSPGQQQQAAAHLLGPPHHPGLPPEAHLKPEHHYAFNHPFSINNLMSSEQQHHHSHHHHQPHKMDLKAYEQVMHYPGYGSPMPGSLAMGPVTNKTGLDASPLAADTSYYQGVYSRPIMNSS
CCAAT/enhancer-binding protein beta (Homo sapiens), sequence (P17676 whole entry, looked up, the tested form may be a part): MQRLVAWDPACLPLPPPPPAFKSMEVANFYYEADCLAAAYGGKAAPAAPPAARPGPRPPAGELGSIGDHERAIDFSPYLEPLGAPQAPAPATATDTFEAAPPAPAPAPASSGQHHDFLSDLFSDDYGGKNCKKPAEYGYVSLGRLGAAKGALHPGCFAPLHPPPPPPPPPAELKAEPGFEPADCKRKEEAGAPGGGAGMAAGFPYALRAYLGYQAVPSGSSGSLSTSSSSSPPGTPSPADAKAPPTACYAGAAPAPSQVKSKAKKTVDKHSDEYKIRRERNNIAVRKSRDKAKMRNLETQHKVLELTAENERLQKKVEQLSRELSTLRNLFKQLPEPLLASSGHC
Retinoic acid receptor alpha (Homo sapiens), sequence (P10276 whole entry, looked up): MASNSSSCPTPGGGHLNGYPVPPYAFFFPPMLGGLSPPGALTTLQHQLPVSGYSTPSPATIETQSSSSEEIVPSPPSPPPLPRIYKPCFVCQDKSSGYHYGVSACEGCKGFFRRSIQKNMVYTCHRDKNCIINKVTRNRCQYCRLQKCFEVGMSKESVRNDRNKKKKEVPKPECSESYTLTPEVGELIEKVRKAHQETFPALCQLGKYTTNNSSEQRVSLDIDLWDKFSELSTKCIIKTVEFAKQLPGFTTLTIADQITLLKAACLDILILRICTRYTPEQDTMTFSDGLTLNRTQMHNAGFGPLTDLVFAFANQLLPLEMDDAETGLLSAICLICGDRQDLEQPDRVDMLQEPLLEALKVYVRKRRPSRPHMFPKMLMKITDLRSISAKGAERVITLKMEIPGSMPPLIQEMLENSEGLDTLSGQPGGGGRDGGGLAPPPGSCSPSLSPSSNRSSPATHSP

CCCCC1(COC(=O)CCC(=O)O)C(=O)N(c2ccccc2)N(c2ccccc2)C1=O
not listed: [20]
inactive: all other assays above

Cc1ccc(-c2ccccc2)cc1
not listed: [15]
inactive: all other assays above

CCOc1ccc(N=Nc2ccc(C=Cc3ccc(N=Nc4ccc(OCC)cc4)cc3S(=O)(=O)O)c(S(=O)(=O)O)c2)cc1
active: [5] 12.2 µM | [8] 7.28 µM
not listed: [15] | [19]
inactive: all other assays above

CC(=O)O[C@@H]1CC2CCC1(C)C2(C)C (stereo partly specified)
not listed: [15] | [19]
inactive: all other assays above

O=C1OC(=O)c2c(Cl)c(Cl)c(Cl)c(Cl)c21
active: [5] 36.2 µM | [17] 33.2 µM
not listed: [15]
inactive: all other assays above

C=CCCC(=O)/C=C/C1C(C)=CCCC1(C)C (stereo unspecified)
active: [3] 140 µM | [4] 175 µM | [5] 53.2 µM | [6] 121 µM | [11] 160 µM
not listed: [15]
inactive: all other assays above

CCOC(=O)C1OC1c1ccccc1 (stereo unspecified)
active: [3] 38.6 µM | [4] 37.6 µM | [5] 11.5 µM | [6] 43.6 µM | [9] 49.9 µM | [11] 57 µM
not listed: [15]
inactive: all other assays above

COc1cc(Cl)c(OC)cc1N
active: [5] 51.2 µM
not listed: [15]
inactive: all other assays above

CN(c1nccc(=O)[nH]1)C1CCN(c2nc3ccccc3n2Cc2ccc(F)cc2)CC1
inactive: all assays above

COC(=O)C=C(C)CCC=C(C)C
inactive: all assays above

Brc1ccc(Br)c(Br)c1
not listed: [18]
inactive: all other assays above

CS(=O)(=O)c1ccc(Cl)cc1
not listed: [15] | [18] | [19]
inactive: all other assays above

C=CCCCCCCCCCC
not listed: [15]
inactive: all other assays above

COC(C)(C)CCCC(C)CC=O (stereo unspecified)
not listed: [15] | [19]
inactive: all other assays above

CCCCCC(C)=O
not listed: [15] | [19]
inactive: all other assays above

Source: PubChem BioAssay (EPA / NIEHS)
